A selection: hits, their analogues and other compounds. The true share with any hit is near 2.8%.
WRN inhibitor = blocks human WRN helicase; WRN helicase unwinding, fluorescent forked duplex, kinetic; Potency, µM (top dose mostly 114 µM), usual class: inhibitors; actives 0.46% (n = 360,000); further: nearly all actives have a fitted effect of over 55% in size
Target sequence (Q14191 whole entry, looked up): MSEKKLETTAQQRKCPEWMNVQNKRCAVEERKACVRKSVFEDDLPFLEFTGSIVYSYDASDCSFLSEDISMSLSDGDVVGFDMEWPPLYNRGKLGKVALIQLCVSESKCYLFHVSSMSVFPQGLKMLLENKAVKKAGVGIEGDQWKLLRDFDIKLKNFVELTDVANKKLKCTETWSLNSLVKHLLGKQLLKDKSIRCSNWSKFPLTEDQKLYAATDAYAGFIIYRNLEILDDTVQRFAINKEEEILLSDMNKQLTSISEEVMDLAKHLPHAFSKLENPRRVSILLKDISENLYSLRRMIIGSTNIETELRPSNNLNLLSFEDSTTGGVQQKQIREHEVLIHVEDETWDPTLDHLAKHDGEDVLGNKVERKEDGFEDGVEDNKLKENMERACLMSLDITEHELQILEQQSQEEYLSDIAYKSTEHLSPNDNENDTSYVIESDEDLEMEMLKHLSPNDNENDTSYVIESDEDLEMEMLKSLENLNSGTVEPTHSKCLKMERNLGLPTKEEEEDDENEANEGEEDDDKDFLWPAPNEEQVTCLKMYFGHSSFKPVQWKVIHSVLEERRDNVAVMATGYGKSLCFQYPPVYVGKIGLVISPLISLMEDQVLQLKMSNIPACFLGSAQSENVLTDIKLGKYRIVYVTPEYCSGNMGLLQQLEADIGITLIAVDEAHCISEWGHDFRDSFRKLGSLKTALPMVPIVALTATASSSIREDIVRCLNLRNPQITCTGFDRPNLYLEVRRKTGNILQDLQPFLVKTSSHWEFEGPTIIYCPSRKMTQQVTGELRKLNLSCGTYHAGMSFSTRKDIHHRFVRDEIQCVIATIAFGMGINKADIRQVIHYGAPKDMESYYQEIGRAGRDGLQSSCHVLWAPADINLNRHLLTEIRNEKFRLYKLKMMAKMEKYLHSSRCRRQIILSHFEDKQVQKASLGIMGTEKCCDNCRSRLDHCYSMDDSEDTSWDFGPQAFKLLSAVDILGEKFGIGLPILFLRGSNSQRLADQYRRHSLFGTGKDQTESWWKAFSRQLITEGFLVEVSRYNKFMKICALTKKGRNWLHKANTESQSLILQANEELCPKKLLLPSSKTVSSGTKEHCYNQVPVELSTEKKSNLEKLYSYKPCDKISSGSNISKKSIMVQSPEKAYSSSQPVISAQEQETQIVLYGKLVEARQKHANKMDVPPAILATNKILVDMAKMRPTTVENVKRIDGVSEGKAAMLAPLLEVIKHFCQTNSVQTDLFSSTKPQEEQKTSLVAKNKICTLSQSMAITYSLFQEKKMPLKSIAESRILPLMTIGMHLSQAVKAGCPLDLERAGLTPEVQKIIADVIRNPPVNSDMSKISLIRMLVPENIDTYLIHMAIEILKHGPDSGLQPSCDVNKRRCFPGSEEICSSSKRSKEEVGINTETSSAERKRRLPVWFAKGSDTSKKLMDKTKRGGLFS
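Kinetic fluorescence helicase assay: unwinding of a quenched forked DNA duplex (100 nM final) with 2 mM ATP final raises red fluorescence (525/598 nm). Compounds sat 15 min at room temperature with 20 nM WRN beforehand.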
POLI inh = inhibitors of human DNA polymerase iota; Q9UNA4; Pol iota fluorescent replication assay, 10 min; Potency, µM (doses to about 115 µM), most hits filed as inhibitors; actives 1% (n = 390,000); AID 588590
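Fluorescent replication assay read twice, at 0 min and 10 min after adding 50 nM (final) substrate. Enzyme (10 nM) and compounds were first incubated 15 min at room temperature; enzyme-free buffer wells were negative controls.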
Pol eta inh = DNA polymerase eta (human) inhibition. Q9Y253. Potency, µM (doses to about 114 µM), hits mostly inhibitors. recombinant Pol eta, fluorescent DNA replication assay. AID 588591. actives 1.2% (n = 390,000)
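Pol eta (10 nM) was preincubated with compounds for 15 min at room temperature, after which fluorescent replication substrate (50 nM final) was added to start the reaction. Fluorescence was read kinetically at 0 and 10 min.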
POLK inh = blocks human DNA polymerase kappa activity; Potency, µM (top dose mostly 107 µM), usual class: inhibitors; purified Pol kappa, fluorescent DNA synthesis assay, 10 min; actives 0.53% (n = 400,000); Q9UBT6
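10 nM Pol kappa was preincubated with compounds for 15 min at room temperature. Reaction started with 50 nM (final) substrate. Fluorescence read kinetically at 0 and 10 min.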
POLB inh = blocks human DNA polymerase beta activity; P06746; Pol beta primer extension/strand displacement, fluorescence kinetic; Potency, µM (highest dose often 114 µM), usual class: inhibitors; actives 1.3% (n = 340,000); AID 485314
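10 nM enzyme + cpd, 15 min RT; start with substrate 50 nM final; read 0 min and after 10 min RT. Corrected, normalized data; 4-parameter Hill curve fit.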
PI5P4K alpha inh = PI5P4K alpha (human) kinase inhibition; P48426; PI5P4Kalpha enzyme, ADP-Glo luminescence, 60 min; stronger effect = lower value; max response, %; actives 1.2% (n = 330,000); AID 652105; active means max response of -50% or lower; inconclusive means between -30% and -50%; inactive means -30% or higher; further: value at the top dose of about 77 µM
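ADP-Glo luminescence end-point after a 60 min room-temperature kinase reaction. PI5P4Kalpha and substrate in HEPES pH 7.4 buffer with EGTA, 0.1% CHAPS and 5% DMSO; ATP at 5 microM final.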
Of the large screens only hits and unclear results are named; the others gave an inactive call; ! = not confirmed by another sample. Unless noted, the call rests on the fitted dose curve; in most records, active means well fitted curve in the direction sought with a large enough effect; inconclusive means small, poorly fitted or top-dose-only effect, or another doubt; inactive means no such curve, though single readings can be large; an effect the other way counts as inactive or inconclusive.

O=c1c2c([N+](=O)[O-])cc([N+](=O)[O-])cc2sn1-c1ccc(Br)cc1	WRN inhibitor 79.4µM, PI5P4K alpha inh -85.3
c1ccc(-c2cc(-c3nn4c(-c5ccco5)nnc4s3)c3ccccc3n2)cc1	POLI inh inconclusive, Pol eta inh inconclusive, POLK inh inconclusive (no result: PI5P4K alpha inh)
COC(=O)c1ccc(NCc2c(O)ccc(O)c2Br)cc1Cl	WRN inhibitor 50µM (no result: POLB inh)
NC(=N\N=Cc1ccccc1)/C(N)=N/N=Cc1ccccc1	none (no result: POLB inh)
O=C(Cn1ncc2c3ccccc3n(Cc3ccc(F)cc3)c2c1=O)NC1CCCCCC1	none (no result: WRN inhibitor, PI5P4K alpha inh)
O=C1c2oc3ccccc3c(=O)c2C(c2ccccc2)N1Cc1ccc2c(c1)OCO2 (centres undefined)	none (no result: WRN inhibitor, PI5P4K alpha inh)
CCCC(=O)OCC(=O)Nc1ccc2[nH]c(=O)[nH]c2c1	none
Cc1cccc(N2CCC(N3CCN(C4CCCCC4)C(CCO)C3)CC2)c1C (centres undefined)	POLB inh 39.8µM
COc1ccc(CN2[C@@H](CC(=O)O)c3ccc(/C=C/C(=O)O)cc3S2(=O)=O)cc1	POLI inh 50.1µM, POLK inh 35.5µM (no result: WRN inhibitor, Pol eta inh, POLB inh, PI5P4K alpha inh)
COc1ccc(O)c(/C=N/NC(=O)c2ccc(OCc3cccc(Br)c3)cc2)c1	POLI inh inconclusive, POLB inh 15.8µM (no result: PI5P4K alpha inh)
COC(=O)c1ccc(C2Nc3ccc(/C(C)=N/NC(=O)C(OC)c4ccccc4)cc3C3C=CCC32)cc1 (centres undefined)	PI5P4K alpha inh -66
COc1cccc2c1C(=O)c1c(O)c3c(c(O)c1C2=O)C[C@](O)(C(=O)CO)C[C@H]3O[C@@H]1C[C@H](N)[C@H](O)[C@H](C)O1	POLK inh 1.5µM (no result: WRN inhibitor, POLI inh, Pol eta inh, POLB inh, PI5P4K alpha inh)
Cn1c2ccccc2c2cc(/C=N/NC(=O)c3ccc(O)cc3O)ccc21	POLI inh inconclusive, Pol eta inh inconclusive, POLB inh inconclusive, PI5P4K alpha inh -61.9
O=C(NCc1ccco1)c1cc2cc3ccc(Cl)cc3nc2o1	POLI inh inconclusive, Pol eta inh inconclusive, POLK inh inconclusive, POLB inh inconclusive
Oc1ccc(/C=N/n2c(-c3ccccc3)n[nH]c2=S)cc1	none
CCc1ccc(OCC(=O)NC(C)C)cc1	none
O=C1C=CC2(O[C@H](c3ccccc3)[C@@H](c3ccccc3)O2)[C@H](Sc2ccccc2O)C1	WRN inhibitor 11µM, POLI inh 22µM, Pol eta inh inconclusive (no result: POLB inh)
O=c1cc(-c2ccc(O)c(O)c2)oc2cc(O)c([C@@H]3O[C@H](CO)[C@@H](O)[C@H](O)[C@H]3O)c(O)c12	POLI inh 28µM, Pol eta inh inconclusive, POLK inh 20µM (no result: POLB inh)
O=C1N/C(=C/c2cccn2-c2ccccc2)C(=O)N1Cc1ccccc1F	WRN inhibitor inconclusive
O=C(COC(=O)c1ccc(Cl)c(S(=O)(=O)N2CCOCC2)c1)NCc1ccco1	none (no result: POLB inh)
Nc1nc(N)c(N=Nc2ccc(Cl)cc2)c(=O)[nH]1	Pol eta inh inconclusive, PI5P4K alpha inh -77
O=C(O)c1cc(N/N=C/c2ccc(N3CCOCC3)s2)ccc1Cl	WRN inhibitor inconclusive, POLI inh 13µM, Pol eta inh 11µM, POLK inh 28µM, POLB inh 32µM, PI5P4K alpha inh -56
CCn1c2ccccc2c2cc(/C=N/NC(=O)c3ccncc3)ccc21	Pol eta inh inconclusive, POLB inh 15.8µM
O=C(/C=C\Nc1ccc2c(c1)OCO2)c1ccc2c(c1)OCO2	PI5P4K alpha inh -59.4
CN1CCN([C@@H](c2ccccc2)c2ccc(Cl)cc2)CC1	none (no result: WRN inhibitor, POLI inh, Pol eta inh, POLB inh, PI5P4K alpha inh)
COc1cccc(C2=CC(c3ccccc3F)n3ncc(C(=O)Nc4ccc(C)cc4)c3N2)c1 (centres undefined)	POLB inh 28µM (no result: WRN inhibitor, PI5P4K alpha inh)
CCCOC(=O)c1cc(-c2ccc(/C=C3/C(=O)N(C)C(=O)C(C#N)=C3C)o2)ccc1Cl	POLI inh inconclusive, Pol eta inh 25µM, PI5P4K alpha inh -58 (no result: POLB inh)
CC(=C\c1ccccc1)/C=C1/SC(=S)N(C(C(=O)O)C(C)C)C1=O (centres undefined)	POLI inh inconclusive, Pol eta inh 89µM, POLB inh 89µM
Cc1ccc(N2C(=O)/C(=C/c3ccco3)SC2=S)cc1	POLI inh inconclusive, POLK inh inconclusive, POLB inh inconclusive
Cc1ccc(C(=O)N/N=C\c2ccc(-c3ccc(Cl)c(Cl)c3)o2)cn1	POLB inh 20µM
N#Cc1ccccc1S(=O)(=O)N1CCN(c2nc(-c3cccs3)nc3ccccc23)CC1	POLI inh inconclusive (no result: WRN inhibitor, Pol eta inh, POLB inh, PI5P4K alpha inh)

Bioassay records deposited in PubChem by National Center for Advancing Translational Sciences (NCATS).
